aSyn 5UTR act – Activators via SNCA 5'UTR binding, MLPCN; actives 7.1% (n = 300,000); activity score, % (tested at 7.5 µM), hits read low; alpha-synuclein 5'UTR reporter, activators screen; AID 1814, 2009; in the data active = activity score below about -60%
Active calls of the source: *. Not all results are given here.

SMILES	aSyn 5UTR act
Cc1cc(C)c(C#N)c(SCC(=O)Nc2ccccc2C(N)=O)n1	-64.1*
Cc1ccc(/C=C\c2nccc3c2[nH]c2ccccc23)cc1	-124.8*
O=C(Cc1c(Cl)cccc1Cl)OCc1ccccn1	-123.8*
Fc1ccccc1-n1cc(-c2ccccc2)[nH]c1=S	-99.5*
COc1ccc(CNc2cc(C)ccn2)cc1	-104.0*
COc1cc(C(=S)N2CCCC2)ccc1OCc1ccccc1	-66.9*
COc1ccc(NC(=O)C(=O)Nc2cccc3cccnc23)cc1OC	-114.0*
N#C/C(C(=O)N1CCOCC1)=C1\Nc2ccccc2S1	-65.4*
CSc1ccccc1C(=O)Nc1ccc2c(c1)CCC2	-135.2*
CCc1ccc(NS(=O)(=O)c2ccc3[nH]cc(C(=O)N4CCc5ccccc54)c(=O)c3c2)cc1	-127.9*
COc1cccc(NC(=O)CSc2ccccn2)c1	-144.3*
CCc1ccc(-n2cc(-c3ccc([N+](=O)[O-])cc3)[nH]c2=S)cc1	-108.2*
Cc1ccc(Oc2nccc(-c3ccc(Cl)cc3)n2)cc1	-67.1*
Cc1ccc(C(=O)NCCSC(C)(C)C)cc1[N+](=O)[O-]	-118.9*
NS(=O)(=O)c1ccc(CCNC(=O)c2ccc3ccccc3n2)cc1	-82.9*
Cc1nc2ccc(NC(=O)c3ccccc3)cc2s1	-106.3*
CCCC(=O)N(CCN1CCOCC1)c1nc2c(F)cc(F)cc2s1	-86.3*
COc1ccc(NC(=O)Nc2ccccc2F)cc1Cl	-184.1*
CC(=O)Nc1nc(-c2ccc3ccccc3c2)cs1	-143.1*
O=C(Nc1ccc(Cl)c(S(=O)(=O)N2CCOCC2)c1)c1ccc2c(c1)OCCO2	-64.9*
CC(=O)Nc1nc(CCC(C)C)cc2c1c(=O)oc1ccccc12	60.8
O=C(Nc1nncs1)c1cc2c(s1)CCC2	-131.5*
O=C(Nc1ccc(F)c(Cl)c1)c1ccc2c(=O)n3c(nc2c1)CCCCC3	-165.9*
COc1ccc(NC(=O)c2ccc(OC(F)F)cc2)cc1Cl	-167.5*
O=C(/C=C/c1ccc(F)cc1)NC(=S)Nc1ccccc1O	-209.9*
SMILES	aSyn 5UTR act
O=C(Nc1ccc2c(c1)CCC2)Nc1ccc(F)cc1F	-129.0*
COc1ccccc1N=C1NC(=O)/C(=C/c2ccc(N(C)C)cc2)S1	-194.2*
CCNC(=O)Nc1nc2ccccc2s1	-96.8*
CC(Oc1cccc(Cl)c1)C(=O)Nc1ccc([N+](=O)[O-])cn1 (configuration not stated)	55.1
COc1ccc2c(c1OC)CN1CCc3cc4c(cc3[C@@H]1[C@@H]2O)OCO4	-69.1*
COc1ccc(CNC(=O)Cc2cccs2)cc1	-70.1*
COC(=O)c1ccc2nc(Nc3nc4ccc(F)cc4s3)sc2c1	75.1
Cc1cccc(NC(=O)c2cnc3sccn3c2=O)c1	-74.4*
CN=C1S/C(=C\c2ccc(N3CCCC3)c(F)c2)C(=O)N1C	-139.3*
Cc1ccc2ncc(NC(=O)c3ccc(F)cc3)c(=O)n2c1	-139.3*
Cc1ccc(Nc2nnc(-c3ccc4c(c3)OCO4)o2)c(C)c1	-93.2*
Nc1sccc1C(=O)c1ccc(Cl)cc1	-119.5*
Cc1nc(/N=C(\N)Nc2ccccc2)nc2ccccc12	-132.7*
COc1ccc(-c2nc3c4ccccc4[nH]c(=O)n3n2)cc1	-82.4*
CC(=O)Nc1ccc2nc(NC(=O)COc3ccccc3Cl)sc2c1	-69.4*
CCOC(=O)c1cc(-c2ccc3c(c2)OCCO3)n[nH]1	-173.7*
COc1ccc(-c2nnc(-c3cccs3)o2)cc1OC	-148.4*
N/C(=N\N=C\c1ccc(O)cc1)c1nonc1N	-181.7*
Nc1ccc(C(=O)n2c3ccccc3c3ccccc32)cc1	116.7
CC(C)Oc1ccc(C(=O)Nc2nnc(SCC(=O)N3CCOCC3)s2)cc1	97.7
COc1ccc(NC(=O)c2ccco2)c([N+](=O)[O-])c1	-75.8*
CN(C)c1ccc(C(=O)N/N=C/c2ccccn2)cc1	-84.7*
O=C(CC1COc2ccccc2O1)NC1CCCCC1 (configuration not stated)	-66.9*
N=C1CCCN1CC(=O)c1ccc(Br)cc1	-87.5*
S=C(Nc1ccc2nsnc2c1)N1CCCC1	-133.0*
SMILES	aSyn 5UTR act
COc1ccc(C(=O)COC(=O)c2cccnc2Cl)c(OC)c1	-144.2*
CCCCN1CCc2c([nH]c3ccc(C)cc23)C1=O	-170.6*
CCOC(=O)c1ccc(-c2ccc(CO)o2)cc1	-132.2*
O=C(N/N=C/c1sc(N2CCOCC2)nc1-c1ccccc1)c1cccc(S(=O)(=O)N2CCOCC2)c1	86.5
COc1ccccc1C(=O)Nc1sc2c(c1C(N)=O)CCCC2	-82.7*
CS(=O)(=O)N1CCc2cc(C(=O)Nc3ccc(Br)cc3)ccc21	-76.6*
Cc1cccc(N2CCN(C(=O)c3c(-c4ccccc4)noc3C)CC2)c1C	64.6
c1ccc2c(Nc3nc4c(s3)CCCC4)cccc2c1	-157.0*
CC(C)C(=O)Nc1ccc(NC(=O)c2cc3ccccc3o2)cc1	-90.3*
COc1ccccc1/C=C/C(=O)Nc1ccc2c(c1)OCCO2	-145.5*
COc1ccc(N/C=C/C(=O)c2ccc(Cl)cc2)cc1	-105.1*
O=C(Nc1ccc(Cl)cc1)Nc1ccon1	-129.1*
CNS(=O)(=O)c1cccc(C(=O)Nc2cccc(Cl)c2)c1	-111.2*
O=c1c(O)c(-c2ccc(O)c(O)c2)oc2cc(O)cc(O)c12	-108.6*
C/C(=N\Nc1nc2ccccc2[nH]1)c1ccc(C)o1	-236.6*
COc1cc2oc(-c3ccc(O)cc3)cc(=O)c2c(O)c1OC	-73.4*
Cc1ccc2nc(C3CCCCC3)[nH]c2c1	-93.5*
Cc1ccc(NC(=O)C(C)OC(=O)c2n[nH]c3ccccc23)cc1 (configuration not stated)	-70.9*
CC(=O)c1ccc(Sc2ccc(C(C)=O)cc2)cc1	-63.5*
CCCCC(=O)Nc1ccc(NC(=S)NC(=O)c2cccs2)cc1OC	-106.9*
Cc1ccc(NC(=O)c2ccco2)cc1C	-102.9*
CC(=O)c1c(C)[nH]c(C(=O)OCc2ccccc2)c1C	-145.2*
Cc1ccccc1N=Nc1ccc(O)c2ncccc12	54.3
CCCCN1/C(=C/c2ccc3ccccc3[n+]2CC)Sc2ccccc21	80.2
Cc1cc(C(=O)COC(=O)c2cccn2C)c(C)n1Cc1ccco1	76.9
SMILES	aSyn 5UTR act
CC(=O)c1cc2c(=O)c3cc(C)ccc3oc2nc1C	-184.0*
CC1(C)Cc2c(sc(NC(=O)c3ccccc3)c2C(=O)O)CO1	-73.6*
O=C(Nc1cccnc1)c1cc(-c2cc(Cl)ccc2O)n[nH]1	-219.1*
Cc1ccc(CNC(=O)c2ccc(Cn3cc(-c4ccc(C)cc4)nc3-c3ccncc3)cc2)cc1	-176.6*
Brc1ccccc1-c1nnc(SCc2nc3ccccc3s2)o1	-243.6*
Cc1cccc(OCCn2c(=O)n(C)c3ccccc32)c1	-161.5*
O=C(O)c1cccc(N/N=C/c2cc(Br)cc(Br)c2O)c1	-231.9*
c1ccc(OCCSc2nnnn2C2CCCCC2)cc1	-121.7*
CC1CCc2nc(NC(=O)c3ccco3)sc2C1 (configuration not stated)	88.1
COc1cccc(NC(=O)COc2ccccc2)c1	-143.7*
COc1ccc(/C=N/N=C(\N)c2nonc2N)cc1OC	-93.3*
COc1ccc(CNc2ccc(Br)cc2)cc1	-111.9*
S=C(N/N=C/c1ccc(Br)cc1)N1CCCCC1	-194.7*
CCN(CC)c1ccc(/C=N/N=C(N)N)c(O)c1	86.9
Cc1cccc(N=Nc2c(C)[nH]n(C(N)=S)c2=O)c1C	-199.4*
